Here are results for three molecules from PubChem BioAssay (NCATS).

SMILES strings stand for the structures. Inconclusive results are not listed. Active and inactive are the calls of the source. Unless noted, calls come from the whole dose curve; as a rule, active = well fitted curve in the direction sought with a large enough effect; inconclusive = small, poorly fitted or top-dose-only effect, or another doubt; inactive = no such curve, though single readings can be large; an effect the other way counts as inactive or inconclusive.

Experiment [1] can be described thus: qHTS Assay for Lipid Storage Modulators (AID 1519; calls by dose curve; for activity change, negative = inhibition: % is set by controls: 0 for no effect and ±100 for the full control effect). To be noted: Drosophila S3 cells, BODIPY lipid droplet/cell ratio, laser cytometry, cells loaded with oleic acid. Summed up:
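Cells seeded at 5,000 per well were treated with compounds over a concentration series and loaded with oleic acid (400 uM, as added). Lipid droplet fluorescence (488 nm excitation, 500-530 nm channel) was read by laser-scanning cytometry and normalized to 20 uM Triacsin C.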
On the technique in general: qHTS replaces the single test concentration by a dilution series.

A short description of experiment [2]: Counterscreen for APE1 Inhibitors: Fluorescent Dye Displacement Validation Assay (AID 1707).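 Note: plate controls were ThO with dsDNA and no compound for no effect and ThO without dsDNA for full effect.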 Summed up:
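Thiazole Orange (250 nM) bound to 50 nM TAMRA-labelled dsDNA with tetrahydrofuran abasic site; displacement by DNA-binding compounds lowers fluorescence. Buffer 50 mM Tris-HCl pH 7.5, 50 mM NaCl, 2 mM MgCl2, 0.01% Tween-20; endpoint read at 480/540 nm.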
For orientation: A counterscreen serves to expose hits that act by an unwanted route or on another target.

The target of experiment [3] is Endonuclease 4 (Escherichia coli (strain K12)) (UniProt P0A6C1). In words: Counterscreen for APE1 Inhibitors: qHTS Validation Assay for Inhibitors of Endonuclease IV (AID 1708). Note: % is set by controls: 0 for no effect and ±100 for the full control effect. The method in brief: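 Concentration-response counterscreen run identically to the APE1 assay: 15 min room-temperature preincubation of 2 nM enzyme with compound, reaction started with 50 nM quenched abasic DNA, progress taken from kinetic fluorescence.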

The nature of experiment [4]: qHTS for differential inhibitors of proliferation of Plasmodium falciparum line 7G8 (AID 1815).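 Note: potency is the fitted concentration of half-maximal effect; parasite growth measured after three days of incubation.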
The nature of experiment [5]: qHTS for differential inhibitors of proliferation of Plasmodium falciparum line GB4 (AID 1816).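 Note: potency is the fitted concentration of half-maximal effect; parasite growth measured after 72 h incubation.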 To be noted: Potency: Plasmodium falciparum GB4 proliferation inhibition.
A short description of experiment [6]: qHTS for differential inhibitors of proliferation of Plasmodium falciparum line 3D7 (AID 1876). Note: potency is the fitted concentration of half-maximal effect.
Experiment [7] is described as follows: qHTS for differential inhibitors of proliferation of Plasmodium falciparum line Dd2 (AID 1882). Note: potency is the fitted concentration of half-maximal effect; nearly all actives have a fitted effect of over 65% in size. The note with it: Potency: Plasmodium falciparum Dd2 proliferation inhibition. The method in brief:
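Dd2-infected erythrocytes (0.3% parasitemia, 2.5% hematocrit final) incubated with compound 72 h at 37 C, 5% CO2; lysed with saponin/Triton buffer containing SYBR Green I, incubated overnight in the dark, then read by fluorescence (485/535 nm). Normalized to 0.29 uM artemisinin and DMSO.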

Experiment [8] is described as follows: qHTS for differential inhibitors of proliferation of Plasmodium falciparum line W2 (AID 1883).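 Note: potency is the fitted concentration of half-maximal effect; parasites grown with compound for 72 h before lysis and staining.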 The note with it: Potency: Plasmodium falciparum W2 proliferation inhibition.
Experiment [9] deals with ATP-dependent DNA helicase Q1 (Homo sapiens) (UniProt P46063). As to the kind of experiment: qHTS Validation Assay for Inhibitors of RecQ-Like Dna Helicase 1 (RECQ1) (AID 2353).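 Note: plate controls were DMSO vehicle for no effect and enzyme-free control for full effect.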 Summed up:
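50 nM RECQ1T1 preincubated 15 min with compound in Tris pH 8.0 buffer with MgCl2, DTT, Tween-20 and 2.5 ug/ml poly(dI-dC); started with 200 nM TAMRA/BHQ-2 forked duplex and 2 mM ATP. Unwinding read as fluorescence (525/598 nm), two reads 2 h apart.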

Experiment [10] concerns the target RecQ-like DNA helicase BLM (Homo sapiens) (UniProt P54132). In words: qHTS Validation Assay for Inhibitors of Bloom's syndrome helicase (BLM) (AID 2364).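 Note: plate controls were DMSO vehicle for no effect and enzyme-free control for full effect.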 The method in brief:
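BLM 50 nM in 25 mM Tris-HCl pH 8.0, 5 mM NaCl, 2 mM MgCl2, 1 mM DTT, 0.01% Tween-20, 2.5 ug/ml poly(dI-dC); 15 min cpd preinc, RT. Start: 200 nM forked DNA + 2 mM ATP (final). TAMRA read, 2 reads 2 h apart.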

Experiment [11] is described as follows: Quantitative high throughput screen for delayed death inhibitors of the malarial parasite plastid, 96 hour incubation (AID 488745).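 Note: luciferase-expressing P. falciparum in erythrocytes at 2% hematocrit and 0.1% parasitemia; % is set by controls: 0 for no effect and ±100 for the full control effect; nearly all actives have a fitted effect of over 70% in size.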 The method in brief:
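Infected erythrocytes were added to compound in Albumax-supplemented RPMI 1640 at 0.1% parasitemia and 2% hematocrit (final), incubated 96 h at 37 C under 5% CO2, then luciferase reagent was added and luminescence measured.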

Experiment [12] addresses Thyrotropin receptor (Homo sapiens) (UniProt P16473). As to the kind of experiment: qHTS Assay for Antagonists of the Thyroid Stimulating Hormone Receptor (AID 488980). Note: 0% is about no effect. The method in brief:
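Cells expressing human TSHR (HEK293) are dispensed in HBSS/HEPES containing 70 uM RO 20-1724, compound is added, then TSH at EC80 (4 nM final). Antibody in lysis buffer follows, 30 minutes at room temperature before HTRF detection.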

For experiment [13], the target named is Thyrotropin-releasing hormone receptor (Homo sapiens) (UniProt P34981). As to the kind of experiment: qHTS for Small Molecule Agonists and Allosteric Enhancers of Human TRH Receptor: Validation Screen for Agonists (AID 493127;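 active = calcium activation more than 3 SD above the typical response in the agonist read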;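 note: intracellular calcium rise by fluo-8 fluorescence before TRH EC20 addition; 0% is about no effect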). To be noted: TRH receptor agonist cell assay; at 2 µM; stronger effect = higher value. Summed up: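 Cells 2000/well, 10% FCS, 18 h 33.5C/5% CO2 → fluo-8 Ca dye, RT 30 min–1.5 h → FDSS baseline 10 × 1 s → compound added → 230 cycles (1 s/cycle) agonist mode. TRH controls.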

The target of experiment [14] is Galactokinase (Homo sapiens) (UniProt P51570). In words: qHTS Validation Assay for Inhibitors of Human Galactokinase (GALK) (AID 493189). Note: 0% is about no effect. The method in brief: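 Compounds were pin-transferred into ATP buffer, then GALK-galactose mix was added (final 5 nM enzyme, 100 uM galactose, 35 uM ATP). After 1 h at room temperature, remaining ATP was measured luminescently.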

Experiment [15] can be described thus: Validation screen for small molecules that induce DNA re-replication in SW480 colon adenocarcinoma cells (AID 504364). Note: 0% is about no effect. Summed up: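 250 cells/well; compound pinned in; 48 hr, 37 C, 5% CO2; Hoechst added, 40 min; nuclear fluorescence imaged, 405 ex / 500-530 em; re-replication scored as increase in high-intensity nuclei.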
Experiment [16] has as its target Voltage-gated inwardly rectifying potassium channel KCNH2 (Homo sapiens) (UniProt Q12809). As to the kind of experiment: qHTS Assay for Small Molecule Inhibitors of the Human hERG Channel Activity (AID 588834).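 Note: potency is the fitted concentration of half-maximal effect; lower thallium flux fluorescence means stronger hERG block; nearly all actives have a fitted effect of over 50% in size.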 Summed up:
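Measured: FluxOR fluorescence after thallium stimulation in U2OS cells transduced with hERG by baculovirus. Compounds pre-incubated around 10 min; medium Opti-MEM with 2% FCS. AC50 from Hill equation.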

Experiment [17] can be described thus: P-glycoprotein substrates identified in KB-3-1 adenocarcinoma cell line, qHTS therapeutic library screen (AID 1346986). Note: % is set by controls: 0 for no effect and ±100 for the full control effect; nearly all actives have a fitted effect of over 60% in size. The method in brief:
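Resistance attributable to P-gp was assessed by comparing AC50 in KB-8-5-11 with parental KB-3-1 and by tariquidar reversal. Cells were exposed 72 h and viability read by CellTiter-Glo.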

The test system of experiment [18] is Zika virus NS2B-NS3 protease. In words: Primary screen GU AMC qHTS for Zika virus inhibitors (AID 1347154).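 Note: 0% = no-inhibitor control and -100% = no-enzyme control; nearly all actives have a fitted effect of over 70% in size.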 The method in brief:
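Unlinked Zika NS2B hydrophilic domain/NS3 protease domain noncovalent complex (25 nM final) in 10 mM Tris-HCl pH 8.0, 0.01% Tween 20, with AMC peptide substrate. Fluorescence (ex 340, em 450 nm) change over 15 min, room temperature; percent inhibition fitted to 4-parameter Hill equation.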

A short description of experiment [19]: qHTS to identify inhibitors of the type 1 interferon - major histocompatibility complex class I in skeletal muscle: primary screen against the NCATS Mechanism Interrogation Plate v5.0 (MIPE) Libary (AID 1347411).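 For activity change, negative = inhibition: plate controls were vehicle for no effect and reference inhibitor for full effect.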 Note: nearly all actives have a fitted effect of over 65% in size. Note: potency is the fitted concentration of half-maximal effect. Summed up:
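Luminescence from HiBiT-tagged endogenous HLA-B*08:01 served as the MHC class I read-out. CRISPR-engineered C25cl48 human myoblasts received 4.0 ng/ml IFN-beta plus compound for 24 hrs, with an 11-point, 1:3 series topping at 46 uM final.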

Experiment [20] deals with Cytochrome P450 2D6 (Homo sapiens) (UniProt P10635). As to the kind of experiment: Cytochrome P450 family 2 subfamily D member 6 (CYP2D6) small molecule antagonists: luciferase biochemical (cell-free) qHTS assay (AID 1645840; active = well fitted curve in the direction sought with a large enough effect in the repeat runs; an effect the other way counts as inactive or inconclusive; note: potency is the fitted concentration of half-maximal effect; nearly all actives have a fitted effect of over 55% in size). The method in brief: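 P450-Glo luminescent screen: recombinant CYP2D6 enzyme–proluciferin substrate mix preincubated with compound 10 min at room temperature, then NADPH regeneration added for 1 h at room temperature. Detection reagent added for 20 min; luciferin light read as relative luminescence units.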

Experiment [21] in a line: Primary qHTS for inhibitors of nuclear receptor binding SET domain protein 2 (NSD2) in an isogenic RCH-ACV NSD2 p.E1099K mutant (9B) (AID 1645876). Note: potency is the fitted concentration of half-maximal effect; nearly all actives have a fitted effect of over 70% in size.
Experiment [22] is described as follows: Primary qHTS for inhibitors of nuclear receptor binding SET domain protein 2 (NSD2) in an RCH-ACV wild type WT cells (2C) (AID 1645877). Note: nearly all actives have a fitted effect of over 70% in size. Note: potency is the fitted concentration of half-maximal effect.
Experiment [23] is described as follows: NCATS anti-infectives library activity on HEK293 viability as a counter-qHTS vs the C. elegans viability qHTS (AID 1745854). Note: % is set by controls: 0 for no effect and ±100 for the full control effect. Summed up: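 Compounds were acoustically plated (several concentrations, 1:5, final up to 41.7 uM), then 1500 HEK293 cells added per well and incubated 24 hr at 37C, 5% CO2. CellTiter-Glo was added and luminescence read after 10 min.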

A short description of experiment [24]: NCATS anti-infectives library activity on the primary C. elegans qHTS viability assay (AID 1745855; calls by dose curve). Summed up: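 Viability read-out is GFP fluorescence of PE254-GFP-FLuc C. elegans, measured by laser cytometry (488 nm) at day 0, 3 and 7. Ten L1 worms per well were incubated 7 days at 21 °C with compounds and bacterial capsules in S medium.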
In experiment [25] the target is Glutathione peroxidase 1 (Homo sapiens) (UniProt P07203). In words: Primary qHTS Assay for Inhibitors of Recombinant Selenoprotein Glutathione Peroxidase 1 (GPX1) (AID 1845191). Note: nearly all actives have a fitted effect of over 65% in size. Summed up:
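Recombinant GPX1 (10 nM final) was preincubated with compound for 30 min at room temperature, then reacted with 1 mM GSH, 0.5 mM CHP, 0.5 mM NADPH and 100 nM glutathione reductase; NADPH fluorescence (340/450 nm) was read at 0 and 15 min.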

Experiment [26] deals with Phospholipid hydroperoxide glutathione peroxidase GPX4 (Homo sapiens) (UniProt P36969). In words: Primary qHTS Assay for Inhibitors of Recombinant Selenoprotein Glutathione Peroxidase 4 (GPX4) (AID 1845192). Note: % is set by controls: 0 for no effect and ±100 for the full control effect; nearly all actives have a fitted effect of over 65% in size. To be noted: outcome: dose series up to 50 µM unless noted. The method in brief:
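GR-coupled readout: 100 nM GR, 1 mM GSH, 0.5 mM NADPH; NADPH fluorescence (ex 340/em 450 nm) read at t=0 and after 15 min RT. GPX4 200 nM, preincubated 30 min with compound; substrate 0.5 mM CHP.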

A short description of experiment [27]: qHTS drug screen for cell cycle checkpoint inhibitors in PARPi-resistant BRCA-mutant ovarian cancer cell lines. (AID 1963452; calls by dose curve). To be noted: PEO1/OlaR viability, CellTiter-Glo luminescence, 96 h, stronger effect = lower value. Summed up: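 PEO1, PEO4 and PEO1/OlaR ovarian cancer cells, 600 per well, exposed 96 h at 37C to a dilution series. Viability read by CellTiter-Glo luminescence, normalized to DMSO and empty wells; activity summarized as Z-AUC.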

The nature of experiment [28]: qHTS assay to identify inhibitors of the type 1 interferon - major histocompatibility complex class I in skeletal muscle: Counter screen cell viability and HiBit confirmation (AID 1347412). Note: potency is the fitted concentration of half-maximal effect; nearly all actives have a fitted effect of over 60% in size. To be noted: iHSKM muscle cells + IFN-b, HiBiT or CellTiter-Glo, 24 h; HiBiT. Summed up: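 Myoblasts (C25cl48, HLA-B HiBiT) seeded in medium without dexamethasone, IFN-b 4 ng/ml added except unstimulated columns; 1 hr later compounds pinned (12-pt 1:3, top 46 uM final). Incubated 24 hrs, lysed 10 min, luminescence measured.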

Experiment [29] can be described thus: P-glycoprotein substrates identified in KB-8-5-11 adenocarcinoma cell line, qHTS therapeutic library screen (AID 1346987). Note: nearly all actives have a fitted effect of over 65% in size. The method in brief: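 Steps: plate 500 KB-8-5-11 cells/well in DMEM + 10% FCS (colchicine removed); pin compounds in dose-response; incubate 72 h, 37 degree C, 5% CO2; add CellTiter-Glo, 5 min; read luminescence.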
[30] abbreviates: measured here: PEO1 parental Z-AUC.

Glutathione peroxidase 1 (Homo sapiens), sequence (P07203 whole entry, looked up): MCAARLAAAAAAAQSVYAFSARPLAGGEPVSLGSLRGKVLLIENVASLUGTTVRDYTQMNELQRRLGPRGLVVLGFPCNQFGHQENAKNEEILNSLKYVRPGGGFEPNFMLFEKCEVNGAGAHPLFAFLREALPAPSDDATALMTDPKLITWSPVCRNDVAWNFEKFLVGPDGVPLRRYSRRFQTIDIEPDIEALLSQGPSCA
ATP-dependent DNA helicase Q1 (Homo sapiens), sequence (P46063 whole entry, looked up): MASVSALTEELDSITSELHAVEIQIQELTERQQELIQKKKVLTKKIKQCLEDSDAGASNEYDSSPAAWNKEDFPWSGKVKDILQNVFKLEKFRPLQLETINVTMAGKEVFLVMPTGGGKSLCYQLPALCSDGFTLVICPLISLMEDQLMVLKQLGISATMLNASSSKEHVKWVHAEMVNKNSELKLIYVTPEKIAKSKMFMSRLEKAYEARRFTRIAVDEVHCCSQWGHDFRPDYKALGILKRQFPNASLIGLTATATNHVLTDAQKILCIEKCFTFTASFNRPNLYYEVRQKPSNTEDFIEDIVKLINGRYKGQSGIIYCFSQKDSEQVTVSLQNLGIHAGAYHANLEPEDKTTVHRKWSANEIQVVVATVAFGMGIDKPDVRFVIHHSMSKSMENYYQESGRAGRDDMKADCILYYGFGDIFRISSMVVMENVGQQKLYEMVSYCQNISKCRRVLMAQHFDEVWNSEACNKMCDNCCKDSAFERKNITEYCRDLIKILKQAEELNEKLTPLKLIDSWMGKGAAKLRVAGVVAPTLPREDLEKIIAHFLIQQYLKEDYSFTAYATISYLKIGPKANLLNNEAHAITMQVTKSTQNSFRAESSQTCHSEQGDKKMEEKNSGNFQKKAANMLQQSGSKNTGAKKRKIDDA
RecQ-like DNA helicase BLM (Homo sapiens), sequence (P54132 whole entry, looked up): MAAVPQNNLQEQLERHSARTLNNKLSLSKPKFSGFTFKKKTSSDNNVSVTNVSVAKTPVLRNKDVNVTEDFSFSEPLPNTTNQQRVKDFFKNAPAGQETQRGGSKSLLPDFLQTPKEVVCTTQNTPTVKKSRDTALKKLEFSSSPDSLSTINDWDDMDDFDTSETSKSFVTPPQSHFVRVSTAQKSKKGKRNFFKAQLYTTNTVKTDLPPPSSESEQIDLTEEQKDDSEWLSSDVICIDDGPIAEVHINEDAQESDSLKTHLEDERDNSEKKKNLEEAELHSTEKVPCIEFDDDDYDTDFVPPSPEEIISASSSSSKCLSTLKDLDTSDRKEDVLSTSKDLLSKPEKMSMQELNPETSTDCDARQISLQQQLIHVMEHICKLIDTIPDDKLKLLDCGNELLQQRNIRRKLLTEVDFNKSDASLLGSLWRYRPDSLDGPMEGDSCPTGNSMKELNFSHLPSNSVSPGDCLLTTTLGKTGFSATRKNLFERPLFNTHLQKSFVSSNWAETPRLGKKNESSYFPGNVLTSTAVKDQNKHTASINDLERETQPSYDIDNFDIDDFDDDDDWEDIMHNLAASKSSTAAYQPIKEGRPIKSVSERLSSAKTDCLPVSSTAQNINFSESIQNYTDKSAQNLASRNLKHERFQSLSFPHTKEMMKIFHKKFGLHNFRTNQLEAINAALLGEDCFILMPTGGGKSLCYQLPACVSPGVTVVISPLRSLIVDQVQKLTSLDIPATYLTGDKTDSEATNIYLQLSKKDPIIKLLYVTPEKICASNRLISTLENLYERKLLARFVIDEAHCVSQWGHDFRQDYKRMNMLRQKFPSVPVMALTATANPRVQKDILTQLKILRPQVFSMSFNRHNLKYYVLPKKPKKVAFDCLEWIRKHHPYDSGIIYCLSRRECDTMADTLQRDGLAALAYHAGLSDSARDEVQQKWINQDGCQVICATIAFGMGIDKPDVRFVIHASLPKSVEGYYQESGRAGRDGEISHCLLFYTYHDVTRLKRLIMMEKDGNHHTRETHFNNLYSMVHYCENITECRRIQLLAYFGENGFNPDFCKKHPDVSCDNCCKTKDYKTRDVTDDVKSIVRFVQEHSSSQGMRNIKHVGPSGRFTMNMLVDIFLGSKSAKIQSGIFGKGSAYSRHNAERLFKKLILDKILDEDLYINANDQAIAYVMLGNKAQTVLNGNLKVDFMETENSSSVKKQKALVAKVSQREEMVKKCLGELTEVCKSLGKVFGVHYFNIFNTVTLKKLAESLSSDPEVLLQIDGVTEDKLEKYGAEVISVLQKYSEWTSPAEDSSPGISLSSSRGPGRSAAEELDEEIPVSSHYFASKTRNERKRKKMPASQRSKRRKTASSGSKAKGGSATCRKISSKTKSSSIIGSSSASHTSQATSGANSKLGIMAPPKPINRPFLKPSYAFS
Thyrotropin receptor (Homo sapiens), sequence (P16473 whole entry, looked up): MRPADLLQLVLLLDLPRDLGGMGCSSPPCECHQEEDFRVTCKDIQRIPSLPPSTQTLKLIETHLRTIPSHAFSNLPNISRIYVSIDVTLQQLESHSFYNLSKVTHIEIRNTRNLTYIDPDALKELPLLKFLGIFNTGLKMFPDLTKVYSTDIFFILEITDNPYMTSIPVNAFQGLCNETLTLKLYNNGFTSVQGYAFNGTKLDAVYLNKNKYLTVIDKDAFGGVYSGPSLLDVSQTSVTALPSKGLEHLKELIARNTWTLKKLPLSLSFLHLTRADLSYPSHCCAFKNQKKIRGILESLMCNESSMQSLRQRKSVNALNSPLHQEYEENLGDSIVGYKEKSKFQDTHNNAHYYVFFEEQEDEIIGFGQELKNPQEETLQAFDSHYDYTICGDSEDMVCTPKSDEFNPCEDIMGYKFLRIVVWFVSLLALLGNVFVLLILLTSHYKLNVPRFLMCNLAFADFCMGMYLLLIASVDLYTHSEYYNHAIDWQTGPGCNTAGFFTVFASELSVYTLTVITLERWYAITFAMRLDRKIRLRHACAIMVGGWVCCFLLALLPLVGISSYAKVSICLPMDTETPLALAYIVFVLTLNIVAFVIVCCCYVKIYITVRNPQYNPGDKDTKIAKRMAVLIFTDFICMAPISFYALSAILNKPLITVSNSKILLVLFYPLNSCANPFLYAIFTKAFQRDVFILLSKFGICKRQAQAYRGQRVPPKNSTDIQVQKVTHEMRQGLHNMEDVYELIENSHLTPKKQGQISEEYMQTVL
Voltage-gated inwardly rectifying potassium channel KCNH2 (Homo sapiens), sequence (Q12809 whole entry, looked up): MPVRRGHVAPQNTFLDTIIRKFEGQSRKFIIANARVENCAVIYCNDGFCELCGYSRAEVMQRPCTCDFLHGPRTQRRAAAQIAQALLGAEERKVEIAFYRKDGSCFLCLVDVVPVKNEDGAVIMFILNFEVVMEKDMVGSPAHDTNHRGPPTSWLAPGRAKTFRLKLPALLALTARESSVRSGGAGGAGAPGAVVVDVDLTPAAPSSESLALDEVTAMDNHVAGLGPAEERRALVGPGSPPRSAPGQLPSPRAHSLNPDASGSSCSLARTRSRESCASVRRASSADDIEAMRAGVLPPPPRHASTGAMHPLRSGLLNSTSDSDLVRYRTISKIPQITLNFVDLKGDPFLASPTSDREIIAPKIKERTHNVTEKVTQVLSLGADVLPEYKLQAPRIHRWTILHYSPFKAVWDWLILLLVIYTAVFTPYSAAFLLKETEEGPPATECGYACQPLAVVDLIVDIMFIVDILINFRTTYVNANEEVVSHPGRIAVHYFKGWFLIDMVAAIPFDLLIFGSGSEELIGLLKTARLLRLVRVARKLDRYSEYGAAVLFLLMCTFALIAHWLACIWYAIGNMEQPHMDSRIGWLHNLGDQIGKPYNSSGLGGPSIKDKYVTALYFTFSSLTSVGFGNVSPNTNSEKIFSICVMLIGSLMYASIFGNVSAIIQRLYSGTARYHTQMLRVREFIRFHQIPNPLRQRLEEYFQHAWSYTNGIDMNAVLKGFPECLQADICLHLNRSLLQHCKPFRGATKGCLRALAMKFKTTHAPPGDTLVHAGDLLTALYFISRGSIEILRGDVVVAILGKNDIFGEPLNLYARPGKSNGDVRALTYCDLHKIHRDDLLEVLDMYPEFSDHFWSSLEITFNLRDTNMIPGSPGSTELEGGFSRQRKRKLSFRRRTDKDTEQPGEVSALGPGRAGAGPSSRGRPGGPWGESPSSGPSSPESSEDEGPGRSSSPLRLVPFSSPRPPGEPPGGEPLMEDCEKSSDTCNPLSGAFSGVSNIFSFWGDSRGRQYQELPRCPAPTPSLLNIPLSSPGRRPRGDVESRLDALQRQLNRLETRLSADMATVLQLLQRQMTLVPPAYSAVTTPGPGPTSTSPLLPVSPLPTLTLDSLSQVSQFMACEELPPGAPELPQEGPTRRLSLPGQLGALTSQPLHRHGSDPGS
Cytochrome P450 2D6 (Homo sapiens), sequence (P10635 whole entry, looked up): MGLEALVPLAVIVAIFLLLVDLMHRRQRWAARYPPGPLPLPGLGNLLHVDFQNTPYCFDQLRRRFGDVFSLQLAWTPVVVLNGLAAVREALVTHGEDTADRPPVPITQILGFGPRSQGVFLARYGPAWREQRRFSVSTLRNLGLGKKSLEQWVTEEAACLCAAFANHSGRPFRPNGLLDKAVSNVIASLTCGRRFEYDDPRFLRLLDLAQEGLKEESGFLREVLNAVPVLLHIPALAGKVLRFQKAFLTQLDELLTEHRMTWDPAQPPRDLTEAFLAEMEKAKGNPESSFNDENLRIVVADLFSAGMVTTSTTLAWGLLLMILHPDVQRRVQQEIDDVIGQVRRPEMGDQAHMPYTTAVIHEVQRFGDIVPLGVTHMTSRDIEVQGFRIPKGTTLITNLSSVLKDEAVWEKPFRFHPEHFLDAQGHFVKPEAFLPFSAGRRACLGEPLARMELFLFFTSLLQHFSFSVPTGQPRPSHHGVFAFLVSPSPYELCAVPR
Phospholipid hydroperoxide glutathione peroxidase GPX4 (Homo sapiens), sequence (P36969 whole entry, looked up): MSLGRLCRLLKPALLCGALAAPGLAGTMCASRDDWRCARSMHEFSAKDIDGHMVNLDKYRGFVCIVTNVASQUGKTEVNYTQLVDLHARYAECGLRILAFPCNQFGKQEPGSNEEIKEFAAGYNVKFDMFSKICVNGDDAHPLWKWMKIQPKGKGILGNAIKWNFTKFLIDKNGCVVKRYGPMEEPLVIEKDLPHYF

For `O=S(=O)(NCCNC/C=C/c1ccc(Br)cc1)c1cccc2cnccc12`, in [1] (at 57.5 µM (top of the series)), the activity change, negative = inhibition is -23.6% (inactive). In addition, the max response was -29.8% in experiment [1] (measured here: cell count channel max response) and -49.7% in [1] (measured here: lipid channel max response). Besides, the Potency entry in experiment [2], in experiment [3], in [9], in experiment [10], in [11] and in experiment [17] was “inactive” throughout. Moreover, the Potency entry in experiment [18], in experiment [19], in experiment [24], in experiment [25] and in experiment [26] was “inactive” each time. Moreover, the Potency was 8.91 µM (active) in experiment [4]; 12.6 µM (active) in [5]; 11.2 µM (active) in experiment [6]; 8.91 µM (active) in [7]; 5.01 µM (active) in experiment [8]; 2.82 µM (active) in experiment [16]. For the same molecule, the results for the Potency in [20], in experiment [21] and in experiment [22] were 4.77 µM (active), 16.6 µM (active) and 14.8 µM (active), respectively. Moreover, the molecule was classed as inactive in experiment [12], in experiment [14], in [15] and in experiment [23]. In experiment [13], the activation was 5.62% (inactive). In addition, the Z-AUC in experiment [27] was 0.684 (inactive); in [27] (setting [30]), 1.26; in [27] (measured here: PEO4 Z-AUC), 0.757.

`Cc1ccc(Nc2ncc3c(n2)N(C)C(=O)N(c2cc(NC(=O)c4cccc(C(F)(F)F)c4)ccc2C)C3)cn1`: the Potency result in [17] and in experiment [25] was “inactive” in each case. Further, the Potency in experiment [19] is 0.0658 µM (active); in [21] it was 0.0332 µM (active); in [22] it was 0.059 µM (active); in [28], 0.394 µM (active). The Z-AUC in experiment [27] is -1.89 (inactive); in experiment [27] (setting [30]), -2.2; in experiment [27] (measured here: PEO4 Z-AUC), -1.4.

Consider `CC(C)OC(=O)OCOP(=O)(COC(C)Cn1cnc2c(N)ncnc21)OCOC(=O)OC(C)C` (stereo not drawn), for which the Potency entry in [17], in [29] and in experiment [22] was “inactive” each time.
